The source of these data is PubChem BioAssay.

Some of the results follow. A number with no mark means an inactive call. Activity calls are given as the source filed them.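 Rule for the calls: active = mean inhibition above about 50% in the one-dose retest (limit read from the data); inactive = the rest.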

The inhibition is the relative decrease from the control value, in per cent.

Chain of Sentrin-specific protease 6 (Homo sapiens) (Q9GZR1 628-1112 limits assumed): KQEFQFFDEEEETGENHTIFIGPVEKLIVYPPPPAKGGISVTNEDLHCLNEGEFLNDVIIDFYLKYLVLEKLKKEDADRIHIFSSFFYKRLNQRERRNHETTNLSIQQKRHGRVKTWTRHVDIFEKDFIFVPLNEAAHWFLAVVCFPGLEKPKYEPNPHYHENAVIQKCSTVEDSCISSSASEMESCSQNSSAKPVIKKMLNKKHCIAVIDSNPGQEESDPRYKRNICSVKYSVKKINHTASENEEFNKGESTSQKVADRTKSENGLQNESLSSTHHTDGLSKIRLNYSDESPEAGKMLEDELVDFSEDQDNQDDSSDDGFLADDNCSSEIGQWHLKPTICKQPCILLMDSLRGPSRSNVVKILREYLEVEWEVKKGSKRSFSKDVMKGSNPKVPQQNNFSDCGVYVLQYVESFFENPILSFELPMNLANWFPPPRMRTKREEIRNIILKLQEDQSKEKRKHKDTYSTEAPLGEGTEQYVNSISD

The experiment concerns the target Sentrin-specific protease 6 (Homo sapiens) (UniProt Q9GZR1). The experiment in a line: inhibition of human SENP6 catalytic domain – biochemical, luminescence, single concentration, confirmation (AID 488915). The following applies: recombinant SENP6, Z-RLRGG-aminoluciferin luminescence; at 12.5 µM; stronger effect = higher value.
For the compound `CCOc1ccc(N/C=C/C(=O)c2ccccc2)cc1`, the inhibition is 94.9% (active).

Regarding `CCC(=O)Nc1ccc(C(=O)Nc2cccc(OC)c2)cc1`, the inhibition was 39%.

Turning to `O=C(Nc1ccccc1)Nc1ccccc1C(=O)NCc1ccco1`, the inhibition was 60.7% (active).

As for `COc1ccc(CNC(=O)COc2ccccc2C(=O)c2cnn(-c3ccccc3)c2)cc1OC`, the inhibition is 76.1% (active).

For `O=C(Nc1cc2ccccc2oc1=O)C1CCCCC1`, the inhibition was 4.9%.

As to `CCSc1nnc(NC(=O)c2ccc(C)cc2)s1`, the inhibition was 23.5%.

As to `Cc1ccc(F)c(NC(=O)CCc2ccccc2)c1`, the inhibition is 30.4%.

`Cc1nonc1C(=O)N/N=C/c1ccc(O)cc1`: the inhibition was 101% (active).

Turning to `Brc1ccccc1C1Nc2cccc3cccc(c23)N1`, the inhibition is 3.3%.

For `Cc1ccnc(NC(=O)c2ccoc2C)c1`, the inhibition is 88.9% (active).

`COc1cccc(C(=O)Nc2nc3ccc(S(C)(=O)=O)cc3s2)c1`: the inhibition is 86.4% (active).

Regarding `COc1ccc2occ(C(=O)c3ccc(N=C(C)N(C)C)cc3)c2c1`, the inhibition was 42.5%.

On to `CC(=NCc1ccco1)c1c(C(F)(F)F)[nH]n(-c2nc3ccccc3s2)c1=O`, for which the inhibition is 91.9% (active).

For `Cc1cc(NC(=O)Nc2ccccc2[N+](=O)[O-])no1`, the inhibition was 40.1%.

For the compound `Cc1cccc(NC(=O)COc2ccc(Br)cc2C)n1`, the inhibition is 50%.

As to `Cc1ccc(S(=O)(=O)Nc2nc3ccccc3nc2N2CCc3ccccc3C2)cc1`, the inhibition was -1.3%.

With `CC1=CC(=C(C#N)c2nc3ccccc3s2)C=C(C)N1c1ccc(F)cc1F`, the inhibition was 19%.

`Brc1ccc2nc(N3CCCC3)sc2c1`: the inhibition was 95.8% (active).
